# Measured values from ChEMBL document CHEMBL3988442, “University of Dundee, Small-Polar-MMV Screening Library” (2021).
# For some of these results: Measured potencies and affinities stand elsewhere.
# What was measured:
# Set-up in all cases: scale not given: direction of the effect not stated beside the values
# [1] = target: Protein translocase subunit SecA (Escherichia coli (strain K12)) (UniProt P10408); assay: Assay to Identify E. coli SecA ATPase Inhibitors; assay type: functional; details: 30 µM
# [2] = target: T1, Ubiquitin-activating enzyme e1, putative (Leishmania donovani (strain BPK282A1)) (UniProt E9BSI1); assay: Leishmania donovani Ubiquitin Activating Enzyme (LdE1); assay type: functional; details: 30 µM
# T1 sequence (whole entry): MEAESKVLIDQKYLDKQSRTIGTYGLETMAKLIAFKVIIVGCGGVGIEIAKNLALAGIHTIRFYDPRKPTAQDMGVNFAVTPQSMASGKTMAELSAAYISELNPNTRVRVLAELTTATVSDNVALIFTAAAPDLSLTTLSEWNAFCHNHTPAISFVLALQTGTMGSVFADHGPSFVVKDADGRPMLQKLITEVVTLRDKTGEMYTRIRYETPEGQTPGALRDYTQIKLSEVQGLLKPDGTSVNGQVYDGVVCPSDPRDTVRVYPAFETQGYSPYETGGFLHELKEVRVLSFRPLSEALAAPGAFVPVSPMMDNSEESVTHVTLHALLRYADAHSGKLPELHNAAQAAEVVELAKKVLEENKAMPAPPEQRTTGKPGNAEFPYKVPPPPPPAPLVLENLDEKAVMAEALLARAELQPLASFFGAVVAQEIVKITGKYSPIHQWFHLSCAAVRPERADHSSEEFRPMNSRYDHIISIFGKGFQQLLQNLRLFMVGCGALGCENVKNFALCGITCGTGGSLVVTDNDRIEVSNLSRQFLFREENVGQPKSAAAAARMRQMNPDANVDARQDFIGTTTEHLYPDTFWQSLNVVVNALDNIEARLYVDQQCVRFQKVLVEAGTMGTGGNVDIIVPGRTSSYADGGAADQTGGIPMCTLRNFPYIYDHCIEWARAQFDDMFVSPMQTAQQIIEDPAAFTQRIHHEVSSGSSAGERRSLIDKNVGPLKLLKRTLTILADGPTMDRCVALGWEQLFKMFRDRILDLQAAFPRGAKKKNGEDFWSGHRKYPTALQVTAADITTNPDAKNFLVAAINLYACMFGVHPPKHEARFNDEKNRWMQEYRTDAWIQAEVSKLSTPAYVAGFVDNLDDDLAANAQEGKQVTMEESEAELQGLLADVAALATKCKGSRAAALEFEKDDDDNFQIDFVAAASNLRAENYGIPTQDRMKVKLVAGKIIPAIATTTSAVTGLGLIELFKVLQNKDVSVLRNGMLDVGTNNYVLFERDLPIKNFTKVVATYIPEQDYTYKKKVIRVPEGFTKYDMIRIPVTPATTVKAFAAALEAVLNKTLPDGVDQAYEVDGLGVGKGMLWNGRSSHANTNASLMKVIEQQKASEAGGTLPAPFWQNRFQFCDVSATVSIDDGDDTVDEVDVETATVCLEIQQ
# [3] = target: Sialic acid-binding Ig-like lectin 9 (Homo sapiens) (UniProt Q9Y336); assay: Hs-Siglec9 ALPHAscreen SOP 20170721; details: 10 µM
# Trypanosoma cruzi = assay: Trypanosoma cruzi phosphomannomutase and mannose-1-phosphate guanylyltransferase assay; assay type: functional; details: 10 µM
# [4] = target: T2, Arginase-2, mitochondrial (Homo sapiens) (UniProt P78540); assay: in vitro enzyme assay to detect the production of urea directly proportional to the activity of Arginase II; assay type: functional; details: 33.3 µM; further: in the data most compounds retested in dose-response had high values
# T2 sequence (whole entry): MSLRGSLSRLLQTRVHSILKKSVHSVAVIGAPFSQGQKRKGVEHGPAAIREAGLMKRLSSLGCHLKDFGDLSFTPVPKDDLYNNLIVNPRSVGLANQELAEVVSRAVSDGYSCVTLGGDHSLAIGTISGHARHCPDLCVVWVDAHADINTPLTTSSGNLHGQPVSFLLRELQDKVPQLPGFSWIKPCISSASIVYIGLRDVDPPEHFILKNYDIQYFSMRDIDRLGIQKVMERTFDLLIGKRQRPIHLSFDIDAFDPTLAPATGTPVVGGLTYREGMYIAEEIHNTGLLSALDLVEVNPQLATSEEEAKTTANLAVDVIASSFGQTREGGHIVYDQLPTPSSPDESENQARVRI
# [5] = target: T3, Proteasome subunit beta (Trypanosoma cruzi) (UniProt O96673); assay: Trypanosoma cruzi proteasome chymotrypsin-like activity (TcProtChymo) assay.; further: in the data most compounds retested in dose-response had high values; assay type: functional; details: 9.37 µM
# T3 sequence (whole entry): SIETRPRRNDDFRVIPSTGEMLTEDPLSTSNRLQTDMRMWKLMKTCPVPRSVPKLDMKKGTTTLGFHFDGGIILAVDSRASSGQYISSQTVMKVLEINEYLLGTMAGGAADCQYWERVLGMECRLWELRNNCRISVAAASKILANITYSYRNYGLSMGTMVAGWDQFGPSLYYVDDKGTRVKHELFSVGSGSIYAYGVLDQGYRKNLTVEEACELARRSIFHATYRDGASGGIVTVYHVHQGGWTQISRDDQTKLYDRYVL
# Homo sapiens = organism: Homo sapiens; assay: To identify inhibition of the IFN signalling (Jak-Stat) pathway via expression of an eGFP reporter gene under the control of an IFN-stimulated response element (ISRE) containing MxA promoter.; assay type: functional; details: 30 µM
# [6] = target: T4, Tyrosyl-tRNA synthetase, putative (Trypanosoma cruzi (strain CL Brener)) (UniProt Q4DSP6); assay: Trypanosoma cruzi tyrosyl tRNA synthetase (TcYRS) _High Tyrosine SOP; assay type: functional; details: 30 µM; further: in the data most compounds retested in dose-response had high values
# T4 sequence (whole entry): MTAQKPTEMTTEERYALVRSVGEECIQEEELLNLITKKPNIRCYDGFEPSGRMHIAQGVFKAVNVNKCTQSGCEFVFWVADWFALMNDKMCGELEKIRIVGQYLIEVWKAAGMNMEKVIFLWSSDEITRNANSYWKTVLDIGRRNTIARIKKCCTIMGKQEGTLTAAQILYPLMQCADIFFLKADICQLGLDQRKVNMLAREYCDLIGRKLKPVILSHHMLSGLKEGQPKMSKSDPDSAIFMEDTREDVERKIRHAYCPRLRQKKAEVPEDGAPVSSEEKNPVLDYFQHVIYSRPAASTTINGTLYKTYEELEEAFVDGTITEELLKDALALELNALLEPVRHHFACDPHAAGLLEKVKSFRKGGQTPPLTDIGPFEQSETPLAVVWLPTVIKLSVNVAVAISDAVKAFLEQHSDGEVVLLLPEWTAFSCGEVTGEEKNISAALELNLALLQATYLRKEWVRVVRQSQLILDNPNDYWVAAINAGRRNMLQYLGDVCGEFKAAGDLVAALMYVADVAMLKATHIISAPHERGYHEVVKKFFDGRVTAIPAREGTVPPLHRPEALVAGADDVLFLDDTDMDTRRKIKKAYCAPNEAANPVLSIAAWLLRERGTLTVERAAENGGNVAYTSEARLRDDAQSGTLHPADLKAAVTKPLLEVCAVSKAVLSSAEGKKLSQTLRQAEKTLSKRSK
# [7] = target: T4, Tyrosyl-tRNA synthetase, putative (Trypanosoma cruzi (strain CL Brener)); assay: Trypanosoma cruzi tyrosyl tRNA synthetase (TcYRS) SOP; assay type: functional; details: 30 µM
# [8] = target: Chromo domain-containing protein 1 (Saccharomyces cerevisiae (strain ATCC 204508 / S288c) (Baker's yeast)) (UniProt P32657); assay: ScCHD-1 Enzyme Inhibition Assay; assay type: functional; details: 30 µM; further: in the data most compounds retested in dose-response had high values
# Chain of Chromo domain-containing protein 1 (Saccharomyces cerevisiae (strain ATCC 204508 / S288c) (Baker's yeast)) (P32657 whole entry, the tested form may be a part): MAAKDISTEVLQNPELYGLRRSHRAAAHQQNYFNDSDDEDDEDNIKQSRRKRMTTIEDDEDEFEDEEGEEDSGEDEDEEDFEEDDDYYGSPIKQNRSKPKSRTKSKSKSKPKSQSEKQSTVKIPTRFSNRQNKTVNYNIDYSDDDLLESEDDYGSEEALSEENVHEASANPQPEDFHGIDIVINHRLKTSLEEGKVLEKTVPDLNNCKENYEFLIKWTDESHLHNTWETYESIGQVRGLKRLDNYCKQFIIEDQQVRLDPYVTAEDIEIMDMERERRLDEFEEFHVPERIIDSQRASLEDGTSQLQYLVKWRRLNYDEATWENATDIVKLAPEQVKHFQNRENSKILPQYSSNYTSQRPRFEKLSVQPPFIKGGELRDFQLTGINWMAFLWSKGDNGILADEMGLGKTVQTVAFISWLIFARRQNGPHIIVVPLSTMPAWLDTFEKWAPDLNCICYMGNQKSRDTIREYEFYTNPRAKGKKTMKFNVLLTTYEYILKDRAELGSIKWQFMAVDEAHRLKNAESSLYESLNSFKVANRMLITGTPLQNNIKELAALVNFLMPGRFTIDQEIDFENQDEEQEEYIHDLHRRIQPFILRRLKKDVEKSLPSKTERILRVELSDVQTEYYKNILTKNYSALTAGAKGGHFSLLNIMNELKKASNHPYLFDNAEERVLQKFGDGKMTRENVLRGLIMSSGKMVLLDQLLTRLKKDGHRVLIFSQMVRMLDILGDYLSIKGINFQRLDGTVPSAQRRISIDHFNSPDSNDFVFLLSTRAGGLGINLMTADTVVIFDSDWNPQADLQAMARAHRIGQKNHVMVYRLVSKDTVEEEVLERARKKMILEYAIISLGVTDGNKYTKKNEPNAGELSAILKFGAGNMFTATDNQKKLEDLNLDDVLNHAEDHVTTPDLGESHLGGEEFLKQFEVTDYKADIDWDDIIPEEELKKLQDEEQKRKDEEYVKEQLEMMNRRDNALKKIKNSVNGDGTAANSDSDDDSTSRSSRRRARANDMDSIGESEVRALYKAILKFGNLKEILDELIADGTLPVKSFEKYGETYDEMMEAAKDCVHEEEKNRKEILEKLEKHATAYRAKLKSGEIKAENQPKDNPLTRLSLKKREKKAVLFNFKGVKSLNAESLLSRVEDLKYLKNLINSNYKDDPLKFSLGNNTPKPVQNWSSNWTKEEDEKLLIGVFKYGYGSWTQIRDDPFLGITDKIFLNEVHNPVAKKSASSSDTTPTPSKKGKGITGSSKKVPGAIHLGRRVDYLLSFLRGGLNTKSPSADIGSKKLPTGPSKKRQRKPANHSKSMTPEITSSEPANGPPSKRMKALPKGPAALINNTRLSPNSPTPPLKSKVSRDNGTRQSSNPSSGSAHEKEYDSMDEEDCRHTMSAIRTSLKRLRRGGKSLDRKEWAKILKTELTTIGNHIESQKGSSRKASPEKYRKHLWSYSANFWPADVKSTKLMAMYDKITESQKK
# Chain of Sialic acid-binding Ig-like lectin 9 (Homo sapiens) (Q9Y336 whole entry): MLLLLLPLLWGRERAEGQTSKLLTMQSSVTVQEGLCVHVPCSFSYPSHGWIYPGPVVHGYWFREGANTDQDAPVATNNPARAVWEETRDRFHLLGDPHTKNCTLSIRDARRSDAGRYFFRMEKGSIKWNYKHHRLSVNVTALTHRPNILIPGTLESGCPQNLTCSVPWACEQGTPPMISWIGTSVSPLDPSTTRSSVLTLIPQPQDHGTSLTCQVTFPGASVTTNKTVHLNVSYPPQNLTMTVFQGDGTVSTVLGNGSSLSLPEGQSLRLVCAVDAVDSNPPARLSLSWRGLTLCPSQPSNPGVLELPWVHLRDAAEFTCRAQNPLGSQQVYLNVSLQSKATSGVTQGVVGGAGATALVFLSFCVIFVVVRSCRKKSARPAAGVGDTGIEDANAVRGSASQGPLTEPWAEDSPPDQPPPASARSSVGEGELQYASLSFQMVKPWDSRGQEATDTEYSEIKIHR
# Chain of Protein translocase subunit SecA (Escherichia coli (strain K12)) (P10408 whole entry): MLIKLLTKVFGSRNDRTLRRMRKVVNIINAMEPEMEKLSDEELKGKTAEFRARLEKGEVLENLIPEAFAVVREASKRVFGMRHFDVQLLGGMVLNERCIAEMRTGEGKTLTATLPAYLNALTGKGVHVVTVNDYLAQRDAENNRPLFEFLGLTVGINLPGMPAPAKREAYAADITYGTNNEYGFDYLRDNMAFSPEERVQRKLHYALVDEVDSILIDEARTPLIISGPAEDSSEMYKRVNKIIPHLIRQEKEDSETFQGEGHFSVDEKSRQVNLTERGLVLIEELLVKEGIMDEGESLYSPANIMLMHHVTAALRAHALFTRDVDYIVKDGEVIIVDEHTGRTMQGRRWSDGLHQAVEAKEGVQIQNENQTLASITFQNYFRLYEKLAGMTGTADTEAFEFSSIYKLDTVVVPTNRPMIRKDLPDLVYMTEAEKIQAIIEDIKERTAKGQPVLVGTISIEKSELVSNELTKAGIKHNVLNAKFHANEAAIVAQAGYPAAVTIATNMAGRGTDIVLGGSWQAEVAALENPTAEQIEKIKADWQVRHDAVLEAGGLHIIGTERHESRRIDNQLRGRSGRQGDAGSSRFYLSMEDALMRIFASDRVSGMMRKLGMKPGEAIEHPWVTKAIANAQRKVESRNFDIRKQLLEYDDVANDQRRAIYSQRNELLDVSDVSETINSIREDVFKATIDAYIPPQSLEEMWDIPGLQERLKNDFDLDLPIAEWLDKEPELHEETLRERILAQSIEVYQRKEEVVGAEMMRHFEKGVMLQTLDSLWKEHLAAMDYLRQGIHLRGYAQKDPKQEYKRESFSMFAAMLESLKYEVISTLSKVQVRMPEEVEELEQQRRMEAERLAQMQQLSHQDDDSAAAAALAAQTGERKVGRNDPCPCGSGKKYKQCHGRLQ
SMILES,Percent Effect [1] [%],Percent Effect [2] [%],Percent Effect [3] [%],Percent Effect (Trypanosoma cruzi) [%],Percent Effect [4] [%],Percent Effect [5] [%],Percent Effect (Homo sapiens) [%],Percent Effect [6] [%],Percent Effect [7] [%],Percent Effect [8] [%]
COc1ncc(C2(O)CCN(Cc3ccccc3O)CC2)c(OC)n1,-3.88,22.7,0.188,1.58,-3.1,13.6,-5.87,6.35,20,-23.4
O=C(NCCn1ccnc1)N1CCN(c2nccs2)CC1,-0.752,15.6,-5.93,-7.28,4.71,18.2,6.33,2.94,7.06,-11.9
CC(C)(C)c1nnc(CN2CCn3c(nnc3C3CC3)C2)o1,-1.7,-2.67,0.00454,-2.21,0.444,3.14,13.2,0.526,2.56,9.52
CC(Nc1cccc(CN2CCOC2=O)c1)C(=O)NC(N)=O (stereo not given),-7.02,15.4,-17.4,13.1,-4.1,7.76,15.9,8.13,18.1,17.9
CCn1c(CN2CCCC2)nnc1C1CCN(Cc2ccc(C)o2)CC1,-1.86,0,4.03,6.89,13.6,13.9,2.8,6.92,19.5,-6.17
O=C1NCCN(CC2CC2)C12CCN(Cc1ccc3c(c1)OCO3)CC2,-1.54,19.5,3.24,-8.47,6.07,16.9,30.6,4.74,-7.69,-3.74
Cc1nc(CN2CCCC(CCNS(C)(=O)=O)C2)c[nH]1 (stereo not given),-6.15,0,1.08,-0.873,3.85,1.71,7.77,3.72,9.76,-0.429
CCCS(=O)(=O)N1CCN(c2ccnc(N3CCCC3)n2)CC1,-0.256,0,12.4,6.89,8.04,6.85,-21.8,2.66,4.88,-3
CCc1ccc(NC(=O)C2OC(c3cccs3)=NN2C(C)=O)cc1 (stereo not given),-5.81,12,-5.11,3.94,-0.443,19.2,14.4,1.06,10,-26.1
Cc1ccc2oc(C(=O)N3CCc4nnc(N(C)C)cc4C3)cc2n1,-3.69,10.7,5.58,3.21,0.887,12.8,4.8,4.74,5.13,-10.7
Cc1ccc(CNC(=O)N2CCN(Cc3ccsc3)CC2)n1C,-3.87,2.67,-1.44,-5.42,-5.76,14.5,15.6,2.63,-17.9,-19.4
O=C(NCc1cc(O)ncn1)C1CCOc2ccccc2C1 (stereo not given),-6.27,5.41,6.22,1.26,5.94,14.4,15.2,6.92,12.2,-2.81
O=C(NCCOc1ccc2c(c1)OCO2)N1CCC1,-4.13,20.8,6.65,-3.36,5.94,19.1,-11.1,4.9,16.5,-4.94
Cc1ccc(CNC(=O)CN2CCCC(Cn3cncn3)C2)s1 (stereo not given),0.165,21.3,-6.68,3.61,3.99,22.3,-8.31,4.74,12.8,-11.2
CN(C)c1ccccc1C(=O)N1C[C@@H](CN2CCOCC2)[C@@H](CO)C1,-7.18,5.41,5.57,6.69,-0.35,18.3,22.3,7.98,19.5,-2.44
CC(=O)N1CCCn2nc(CNS(=O)(=O)N3CCCCCC3)cc2C1,-5.72,0,0.997,-2.81,1.75,11.6,4.54,2.66,9.76,2.81
Cc1cc(C2CCCN2CCCS(=O)(=O)c2ccccc2)no1 (stereo not given),-1.74,5.13,19.5,-1.41,-1.23,-8.11,8.46,3.35,8.43,-1.93
COCCN1CCN(Cc2cccc(C(=O)N(C)C)c2)CC1C (stereo not given),-1.22,18.7,-4.75,-1.61,2.66,7.72,6.69,3.68,7.69,-8.7
CCn1ncc(NC(=O)c2cc(C3CC3)nc3c2c(C)nn3C)c1C,-5.7,20,-4.48,3.75,-2.21,22,14.6,2.12,15,-28.1
